# The panel holds about 83,000 compounds, 20% with a hit somewhere; the sample as a whole holds those more often.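 Single-concentration screen, 48 h exposure, 96-well plates. Endpoint: percent growth. Below 10 = active.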 Values without a mark were called inactive. Active and inactive are the calls of the source.
# How the values were obtained:
# Assay in all cases: NCI-60 one-dose screen, 48 h (100 = growth as untreated, 0 = no growth, -100 = all killed)
# Settings in all cases: 10 µM unless noted
# SK-MEL-2 melanoma = tested on: SK-MEL-2 melanoma
# EKVX NSCLC = tested on: EKVX NSCLC
# SN12C renal = tested on: SN12C renal
# UO-31 renal = tested on: UO-31 renal
# TK-10 renal = tested on: TK-10 renal
# ACHN renal = tested on: ACHN renal
# CAKI-1 renal = tested on: CAKI-1 renal
# A498 renal = tested on: A498 renal
# CCRF-CEM leukemia = tested on: CCRF-CEM leukemia
# MOLT-4 leukemia = tested on: MOLT-4 leukemia
# SR leukemia = tested on: SR leukemia
# RPMI-8226 leukemia = tested on: RPMI-8226 leukemia
# OVCAR-8 ovarian = tested on: OVCAR-8 ovarian
# OVCAR-5 ovarian = tested on: OVCAR-5 ovarian
# OVCAR-4 ovarian = tested on: OVCAR-4 ovarian
# SK-OV-3 ovarian = tested on: SK-OV-3 ovarian
# IGROV1 ovarian = tested on: IGROV1 ovarian
# OVCAR-3 ovarian = tested on: OVCAR-3 ovarian
# NCI/ADR-RES ovarian = tested on: NCI/ADR-RES ovarian
# HS 578T breast = tested on: HS 578T breast
Structure (SMILES),growth (SK-MEL-2 melanoma),growth (EKVX NSCLC),growth (SN12C renal),growth (UO-31 renal),growth (TK-10 renal),growth (ACHN renal),growth (CAKI-1 renal),growth (A498 renal),growth (CCRF-CEM leukemia),growth (MOLT-4 leukemia),growth (SR leukemia),growth (RPMI-8226 leukemia),growth (OVCAR-8 ovarian),growth (OVCAR-5 ovarian) [%],growth (OVCAR-4 ovarian),growth (SK-OV-3 ovarian),growth (IGROV1 ovarian),growth (OVCAR-3 ovarian),growth (NCI/ADR-RES ovarian),growth (HS 578T breast)
CC(=O)Oc1ccccc1C(=O)N(Cc1ccc2c(Cl)cc(Cl)c(O)c2n1)c1ccccc1,66.7%,37.4%,46.8%,29.9%,81.3%,33.8%,38.9%,57.6%,31.3%,38.7%,39.7%,36.1%,34.9%,77.2,36.2%,64.5%,42.8%,40.9%,8.97% (active),
Cc1ccc(Nc2oc(-c3ccccc3)nc2[P+](c2ccccc2)(c2ccccc2)c2ccccc2)cc1,-69.1% (active),-31.3% (active),7.56% (active),-72.8% (active),-32.2% (active),2.5% (active),-29.8% (active),-52.2% (active),6.27% (active),-2.23% (active),8.76% (active),-38.3% (active),-27.3% (active),11.3,6.45% (active),-33.7% (active),-11.9% (active),-30.7% (active),-52.3% (active),
COc1ccc(/C=C/C(=O)c2ccc(-n3cc(CN4CCN(c5cc6c(cc5F)c(=O)c(C(=O)O)cn6C5CC5)CC4)nn3)cc2)cc1,97%,96.6%,32.6%,54.9%,104%,85%,67.8%,68.2%,44%,64.2%,-2.25% (active),-24.4% (active),67.4%,92.1,88%,76.9%,26.6%,39.3%,90.7%,52.8%
Cc1cc(N2CCOCC2)nc(N(CCCNc2ccnc3cc(Cl)ccc23)Cc2ccc3c(c2)OCO3)n1,-18.5% (active),3.49% (active),21%,-32.3% (active),-66% (active),-86.2% (active),35.2%,-31.5% (active),-5.56% (active),-36.2% (active),-29.2% (active),-2.52% (active),-52.4% (active),22.7,-37.9% (active),18.9%,4.36% (active),-88.6% (active),-36.1% (active),
N#C/C(=N\Nc1ccccc1)C(=O)Nc1cc(-c2ccccc2)nn1-c1ccccc1,22.6%,28.3%,3.41% (active),29.7%,38.6%,39%,37.9%,1.62% (active),26.6%,33.3%,62.3%,18.5%,40.6%,72.2,22.1%,31.3%,30.6%,12.4%,41.5%,41.9%
CN1CCN(Cc2ccc(NC(=O)c3cncc(C#Cc4c(N)ncc5cc(F)ccc45)c3)cc2C(F)(F)F)CC1,-2.97% (active),69.6%,41.7%,14.6%,67.4%,40.4%,62%,73.6%,-13.6% (active),-59.6% (active),0.501% (active),-14% (active),28%,43.7,54.4%,82.6%,15.1%,76.3%,10.3%,31.8%
CC(C)n1cc(C2=C(c3cccc4ccccc34)C(=O)NC2=O)c2cc(Br)ccc21,73.8%,85%,75.4%,58%,109%,53.8%,27.9%,-8.37% (active),52.8%,49%,25.8%,92.1%,72.7%,89.8,64.9%,64%,69.9%,20.7%,21.1%,45.8%
O=c1n(C2OC(CO)C(O)C2O)ccc2nccn12 (stereo not drawn),126%,108%,107%,99.8%,122%,104%,102%,95.8%,99.5%,97.9%,88.2%,114%,92%,115,117%,117%,113%,107%,113%,101%
Cc1ccc(C2=Nc3c(N)nc(N)nc3NC(c3cccc(Nc4ccnc5cc(C(F)(F)F)ccc45)c3)C2)cc1 (stereo not drawn),-8.24% (active),38.1%,39.2%,39.6%,66%,39.1%,29%,58.4%,3.36% (active),1.92% (active),-8.2% (active),-19.2% (active),36.2%,105,58.2%,31.4%,36.1%,12.6%,30.1%,26.3%
CCOC(=O)c1cc(C(=O)c2cc(OC)cc(OC)c2)n2ncccc12,19.3%,49.7%,44.8%,47.8%,63.9%,53.2%,34.1%,-3.04% (active),24%,32.6%,32.3%,28.9%,38.2%,92.2,71.4%,19.6%,56.4%,0.928% (active),7.11% (active),
O=C1/C(=C/c2ccc(Br)cc2)COc2ccc(O)cc21,107%,98.5%,73.3%,47.9%,99.1%,86.7%,80.1%,103%,1.32% (active),16.6%,12.1%,-23.7% (active),79.1%,94.8,97.9%,120%,84.3%,96.8%,94.6%,
CCOC(=O)c1c(N)sc2cc(O)ccc12,110%,106%,101%,83%,101%,98.2%,97.7%,104%,111%,84.5%,93%,110%,100%,100,108%,111%,97.1%,97.9%,100%,
O=C(Nc1ncc(Cc2ccccc2)s1)c1ccc2c(c1)OCCO2,34.5%,32.6%,34.5%,46.6%,38.8%,27.3%,17.2%,2.75% (active),13.8%,6.38% (active),5.84% (active),14.6%,19%,28.5,46.3%,25%,23.4%,-11.3% (active),7.95% (active),25.1%
Cn1cc(-c2csc(-c3cn(C)c4ccc(F)cc34)n2)c2cnccc21,88.9%,-13.1% (active),-29.9% (active),-69.7% (active),-20.2% (active),-89.6% (active),-43.9% (active),78.3%,-11.6% (active),-36.1% (active),-21.5% (active),-38.4% (active),5.3% (active),25.6,11.3%,107%,-24.7% (active),-57.4% (active),24.7%,-34.2% (active)
Cc1c(N2CCCCC2)[nH]c2ccccc12,119%,117%,98.4%,125%,121%,115%,101%,123%,55.1%,110%,119%,62.6%,105%,124,142%,118%,136%,125%,107%,
